Among the data in PubChem BioAssay AID1259415 (National Center for Advancing Translational Sciences (NCATS), 2018) are activity change, negative = inhibition values, retold here.

SMILES strings stand for the structures. The campaign covered roughly 410,000 compounds. About 18,000 (4.4%) were called active. Not shown: some 7% with an inconclusive outcome. The entries come from a sample that favours actives as a whole. Values without a mark were called inactive. Cut-off read from the data, not from the text of the source: active = activity change below about -60%; inconclusive = no clear call, values can overlap the other calls; inactive = above about -39%.
% is set by controls: 0 for no effect and ±100 for the full control effect.

The nature of the assay: qHTS Assay for inhibitors of the human cytomegalovirus (HCMV). As to conditions: HFF cells, HCMV-luciferase reporter, 72 h; at 57.5 µM; hits give low values. The gist of the method: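 Luciferase read-out from HCMV-luciferase-infected HFFs (MOI 1 PFU/cell) 72 h post infection at 37C; compounds added after 16 h cell attachment; activity normalized between buffer-only basal and Salinomycin (10uM) inhibitor controls.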
(In general: Quantitative high-throughput screening tests each substance at several concentrations.)
Consider `Cc1[nH]c2ccccc2c1C(=O)CN1CCCC(C)C1` (stereo unspecified), for which the activity change, negative = inhibition is 64%.
With `O=C(Cc1ccccc1)N1CCN(C2CCCCCC2)CC1` the figure was 31.1%; with `O=C(Nc1ccc2nc(SCC(=O)N3CCc4ccccc43)sc2c1)c1ccccc1F`, 26.3%.
`COc1ccc2c(Sc3ccc(C)cc3)c(C(=O)NC(C)c3ccccc3)[nH]c2c1` (stereo unspecified): the activity change, negative = inhibition is -4.72%.
With `O=C(CCS(=O)(=O)c1ccc2c(c1)NC(=O)CO2)Nc1cccc(C(F)(F)F)c1` the figure was -106% (active); with `Cc1nn(C(C)C(=O)N2CCOCC2)c(=O)c2nn(-c3ccccc3)c(C)c12` (stereo unspecified), -17.5%; with `Cc1ccc(OCCSc2nc(C)c(Cc3ccccc3)c(=O)[nH]2)cc1`, -3.53%.
With `CCNS(=O)(=O)c1cc(-c2nnc(Nc3cccc(C(F)(F)F)c3)c3ccccc23)ccc1C` the figure was 34.1%.
The result for `O=C(NCc1ccco1)c1cccc(-c2ccc3nncn3c2)c1` reads 15.7%; that for `CC1=C(c2ccc(C)c(C)c2)S(=O)(=O)NC1=NCc1ccccc1Cl`, -23%; that for `COc1ccc(C(C#N)=C2C=CC(=NO)c3ccccc32)cc1`, -90.8% (active).
For the compound `COc1ccccc1-c1nnc(C2CCN(C(=O)c3ccc(Cl)cc3)CC2)o1`, the activity change, negative = inhibition was -8.12%.
For `COc1ccc(-c2cc(C(F)(F)F)nc(S(C)(=O)=O)n2)cc1OC`, the activity change, negative = inhibition is -98.2% (active).
The result for `COC(=O)c1ccc(NC(=O)c2cc(S(=O)(=O)N3CCC(C)CC3)cn2C)cc1` reads -7.89%; that for `O=C(Nc1nnc(C2CC(=O)N(c3ccc(Cl)cc3)C2)s1)c1ccco1` (stereo unspecified), 5.75%.
The result for `COc1ccc(S(=O)(=O)c2c(Nc3cccc(Cl)c3)sc(C(=O)c3ccccc3)c2N)cc1` reads 20.4%; that for `C/C(CCc1ccccc1)=N\NC(=O)c1ccc(CN2CCOCC2)cc1`, -12.4%.
With `CC(=O)Nc1ccc(NC(=O)CC2CCCC2)cc1` the figure was -33.3%; with `Cc1ccc2nc(/C(C#N)=C\c3ccc(OC(=O)c4cccs4)cc3)[nH]c2c1`, -67.5% (active).
As to `COC(=O)c1c(NC(=O)c2ccc(S(=O)(=O)N3CCOCC3)cc2)sc2c1CCN(C(C)C)C2`, the activity change, negative = inhibition is -4.29%.
The result for `CCOc1ccc(S(=O)(=O)NCCC(=O)N2CCCCCCC2)cc1` reads -33.2%; that for `COc1ccc(-n2c(=O)c3c(c4cc(OC)ccc4n3C)n(Cc3cccc(C)c3)c2=O)cc1`, -5.82%.
With `O=C(c1cccc(F)c1)N1CCN(c2ccc([N+](=O)[O-])c3cccnc23)CC1`, the activity change, negative = inhibition was -7.42%.
With `Cc1c(CNC(C)c2ccccc2)c(C(=O)O)c(C)n1Cc1c(F)cccc1Cl` (stereo unspecified) the figure was -11%; with `O=C(NNC1=NCCC1)c1cccc(S(=O)(=O)N2CCCCC2)c1`, -11.4%.
With `COc1ccccc1NC1=NC(c2ccc(Cl)cc2)N=C(N)N1` (stereo unspecified) the figure was -75.4% (active).
With `CCCn1c(NCc2ccccc2F)nc2ccccc21`, the activity change, negative = inhibition was 49.2%.
The result for `COc1ccc(CC(=O)Nc2nc(-c3ccc(F)c(F)c3)cs2)cc1OC` reads -78.6% (active); that for `COc1ccc(NS(=O)(=O)c2cc(NC(=O)CC(=O)c3ccc([N+](=O)[O-])cc3)ccc2C)cc1`, -28.9%.
With `COC(=O)c1ccc(OC)c(Cn2c(=O)n(Cc3ccccc3)c(=O)c3c2c2cc(OC)ccc2n3C)c1` the figure was 7.51%; with `C=CCNCCCCOc1ccccc1`, 16.3%.
Regarding `COc1ccc(C2N=C(N)N=C(N)N2c2ccccc2)cc1OC` (stereo unspecified), the activity change, negative = inhibition was 14%.
With `CC/C(C)=N/Nc1nc2sc3c(c2c(=O)[nH]1)CC(C)(C)OC3` the figure was -10.6%.
With `O=C(Nc1ccc(Cl)cc1C(=O)c1ccccc1)c1cc(Cl)cc(Cl)c1`, the activity change, negative = inhibition is 5.04%.
With `O=C(c1ccc2c(c1)N(Cc1ccc(Cl)cc1)C(=O)c1ccccc1S2(=O)=O)N1CCCCC1` the figure was -15.9%; with `Cc1cc(NC(=O)C(C)SCC(=O)Nc2cccc(S(=O)(=O)N3CCCCCC3)c2)no1` (stereo unspecified), -103% (active); with `CCOc1ccc(NC(=O)C(=O)NCCc2csc3nc(-c4ccccc4F)nn23)cc1`, 18.8%.
Consider `CCC1CCCCN1C(=O)Cn1c(=O)n(CCCCCC(=O)NCc2ccccc2)c(=O)c2sccc21` (stereo unspecified), for which the activity change, negative = inhibition was -18.6%.
With `Cc1cc(C)c2oc(-c3cccc(NC(=O)c4cccc(F)c4)c3C)nc2c1` the figure was -0.821%.
With `O=C(C1CCN(S(=O)(=O)c2cccs2)CC1)N1CCCCCC1` the figure was -4.69%.
With `Cc1ccc(OCCOCCOc2ccc(Br)cc2/C=N\NC(=O)c2ccncc2)cc1` the figure was -1.54%.
For the compound `CC1CN(CCOc2ccccc2[N+](=O)[O-])CC(C)O1` (stereo unspecified), the activity change, negative = inhibition was -21.7%.
For `COc1ccccc1NC(=O)c1oc2ccccc2c1NC(=O)COc1ccccc1OC`, the activity change, negative = inhibition is 2.62%.
In the case of `CCCCNc1ccc(-c2nc(-c3ccncc3)no2)cc1[N+](=O)[O-]`, the activity change, negative = inhibition is 14.6%.
With `O=c1onc(-c2cccs2)n1Cc1ccccc1` the figure was -71.3% (active).
The result for `CC1CC(C)CN(C(=O)CSc2ccsc2[N+](=O)[O-])C1` (stereo unspecified) reads -70.8% (active); that for `Cc1cccc(CSc2nc3ccncc3n2Cc2ccc(C(=O)O)cc2)c1`, 9.17%.
The result for `COc1ccc(CCNC(=O)c2cn(C)c3ccc(S(=O)(=O)N(C)C4CCCCC4)cc3c2=O)cc1OC` reads 7.75%.
On to `c1cncc(CNCCc2c[nH]c3ccccc23)c1`, for which the activity change, negative = inhibition was -8.49%.
For the compound `COC(=O)c1ccccc1NC(=O)c1cncc(Br)c1`, the activity change, negative = inhibition is -30.4%.
The result for `Fc1ccccc1C(c1nnnn1Cc1ccc2c(c1)OCO2)N1CCN(Cc2ccccc2)CC1` (stereo unspecified) reads -2.67%; that for `N#Cc1cccc(CN2CCC(=O)N([C@H](CO)c3ccccc3)CC2)c1`, -24.2%; that for `Cn1c(=O)c2c(nc(N3CCCCCC3)n2CC(O)COc2ccc(Cl)cc2)n(C)c1=O` (stereo unspecified), 16.7%.
The result for `COc1cccc(CNCc2c(C(=O)O)n(Cc3ccc(C)cc3)c3cc(C)ccc23)c1OC` reads 3.78%; that for `CCOC(=O)N/N=C/c1cccnc1`, -60.5% (active); that for `COc1ccccc1OCCC(=O)OCC(=O)NCc1ccccc1`, 14.2%.
